Out of some 1,500 compounds screened, about 390 (26%) were called active. The rule behind the calls is not given here. These entries were drawn from the full list. Measured potencies and affinities stand elsewhere.
These compounds were tested against Histone-lysine N-methyltransferase NSD2 (Homo sapiens) (UniProt O96028) (assay: blockers of NSD2 H4 peptide methylation – biochemical, AlphaScreen, cherry-picked samples, dose response (AID 1053173)). Conditions: 120 min; series mostly up to 10 µM.
Histone-lysine N-methyltransferase NSD2 (Homo sapiens), sequence (O96028 whole entry, looked up): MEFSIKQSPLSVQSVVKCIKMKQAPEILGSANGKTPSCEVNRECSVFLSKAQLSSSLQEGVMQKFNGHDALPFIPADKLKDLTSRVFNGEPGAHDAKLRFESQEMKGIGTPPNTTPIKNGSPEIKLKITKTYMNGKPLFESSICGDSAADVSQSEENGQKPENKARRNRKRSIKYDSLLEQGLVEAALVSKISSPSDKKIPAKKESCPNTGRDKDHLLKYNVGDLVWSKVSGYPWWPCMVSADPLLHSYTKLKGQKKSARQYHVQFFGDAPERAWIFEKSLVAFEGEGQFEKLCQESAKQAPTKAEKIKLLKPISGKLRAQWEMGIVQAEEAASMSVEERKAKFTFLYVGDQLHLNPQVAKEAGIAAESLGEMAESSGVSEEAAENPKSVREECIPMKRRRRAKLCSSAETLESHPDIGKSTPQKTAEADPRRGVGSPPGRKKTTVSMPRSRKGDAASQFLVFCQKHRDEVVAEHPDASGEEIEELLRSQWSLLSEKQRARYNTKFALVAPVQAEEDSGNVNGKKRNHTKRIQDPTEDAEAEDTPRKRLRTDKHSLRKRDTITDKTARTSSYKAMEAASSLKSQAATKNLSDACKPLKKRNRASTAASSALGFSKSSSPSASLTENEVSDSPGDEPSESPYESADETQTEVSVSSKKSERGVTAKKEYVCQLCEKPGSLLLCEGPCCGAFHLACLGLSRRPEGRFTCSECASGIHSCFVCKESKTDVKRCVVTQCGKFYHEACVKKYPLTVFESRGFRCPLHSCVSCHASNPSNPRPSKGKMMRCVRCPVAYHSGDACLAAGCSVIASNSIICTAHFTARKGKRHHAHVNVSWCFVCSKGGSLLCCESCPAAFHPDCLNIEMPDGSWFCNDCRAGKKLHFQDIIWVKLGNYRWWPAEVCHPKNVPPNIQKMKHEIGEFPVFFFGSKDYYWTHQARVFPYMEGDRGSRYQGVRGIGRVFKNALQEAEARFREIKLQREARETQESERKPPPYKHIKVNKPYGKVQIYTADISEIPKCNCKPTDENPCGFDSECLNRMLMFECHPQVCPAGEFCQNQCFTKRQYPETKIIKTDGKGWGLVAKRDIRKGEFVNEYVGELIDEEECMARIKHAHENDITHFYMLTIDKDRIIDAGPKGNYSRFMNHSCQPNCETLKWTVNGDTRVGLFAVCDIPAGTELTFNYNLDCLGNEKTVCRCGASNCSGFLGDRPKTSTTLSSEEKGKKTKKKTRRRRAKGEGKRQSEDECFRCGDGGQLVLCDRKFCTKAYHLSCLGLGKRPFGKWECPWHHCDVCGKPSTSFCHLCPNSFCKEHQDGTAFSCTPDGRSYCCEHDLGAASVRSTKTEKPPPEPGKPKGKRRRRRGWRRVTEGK

outcome, inactive:
Cc1ccc2[nH]c3c(c2c1)CN(C(=O)CN(C)CC1OCCO1)CC3
CN1CCCCCC1=Nc1ccc([N+](=O)[O-])cc1
N#Cc1ccc(CSc2ncccn2)cc1
COc1ccc2ccccc2c1C1CC(=O)N2CN(C)CSC2=C1C#N (centres undefined)
Cc1cccc(C(=O)Nc2cccc(-c3cnc4ccccc4n3)c2)c1
C/C(=N\O)C(C)Oc1ccc(Cl)cc1 (centres undefined)
NC(=O)c1oc2ccc(Cl)cc2c1N
CCc1ccc(N2CN=c3s/c(=C\c4ccccc4)c(=O)n3C2)cc1
CCN1CCN(Cc2nc(N)nc(Nc3ccc(C)c(C)c3)n2)CC1
CSc1nnc2c(n1)OC=Nc1ccccc1-2
COc1ccc(C2N(C(=O)C(F)(F)F)C(C)CN2S(=O)(=O)c2ccc(C)cc2)cc1 (centres undefined)
Nc1ccc(N(CCO)CCO)cc1
O=C(CSCC(=O)N1CCOCC1)Nc1nc(-c2ccccc2)cs1
Cc1cccc(NC(=O)CCN2CCCCC2)c1
O=C(OC(C(=O)NC1CCCCC1)c1ccccn1)c1cccs1 (centres undefined)
C/C(NCCc1ccccc1)=C1/CCOC1=O
COC(=O)c1ccc(/C=N/N2CCN(Cc3ccccc3)CC2)cc1
CCCCCCCCn1cnc2c(N)c(C)c(C)cc21
Cc1cc(Cl)cc(Br)c1OCCCN1C(=O)NC(C)(C)C1=O
CC(=O)C1=C(O)C(=O)N(Cc2cccnc2)C1c1ccccc1 (centres undefined)
Cc1ccc(OCc2cnc(Cl)s2)c(C)c1
CC(=O)N=Cc1c(C)c(C#N)c(=O)n(C)c1O
Oc1cccc(NC(=S)N=Nc2c(O)[nH]c3ccc(Br)cc23)c1
CCOc1ccc2nc(SCC(=O)NCc3ccco3)sc2c1
N#Cc1c(NC(=O)c2ccncc2)sc2c1CCC2
COC(=O)N/N=C1/C/C(=N\NC(=O)OC)c2ccccc21
COc1cc(OC)nc(NC2OC(=O)c3ccccc32)n1 (centres undefined)
CC(CS(=O)(=O)c1ccc2c(c1)NC(=O)CS2)C(=O)NCc1ccccc1Cl (centres undefined)
Cc1cccc(/C=N/NC(=O)C(C)Nc2cccc3ccccc23)n1 (centres undefined)
CC(Nc1cccc2ccccc12)C(=O)N/N=C/c1ccccn1 (centres undefined)
Cc1ccc(Cl)cc1NC(=O)C[n+]1ccc(Cc2ccc([N+](=O)[O-])cc2)cc1
O=C(CSc1nnc(-c2ccccc2O)o1)NC1CCCCC1
O=C(O)CN1C(=O)/C(=C\c2cccc(OCc3ccc(F)cc3)c2)SC1=S
Cc1cccc(C)c1NC(=O)c1c[nH]c2ccccc12
O=C1/C(=C/c2ccccc2)CN(C(=O)CCN2CCOCC2)C/C1=C\c1ccccc1
O=Cc1ccc(OC(=O)C2CC(=O)N(c3ccc(F)cc3)C2)cc1 (centres undefined)
Cc1ccc(NC(=O)C[n+]2ccn(C3=C([O-])c4ccccc4C3=O)c2)cc1
Cc1c(C(=O)NC(C)C)oc2c1-c1[nH]ncc1CC2
O=C(Nc1nnc(SCc2ccc(F)cc2)s1)c1ccccn1
c1ccc(CN2CCN(c3nc(-c4ccccc4)nc(-n4ccnc4)n3)CC2)cc1
O=C1NC(NS(=O)(=O)c2ccccc2)(C(F)(F)F)C(=O)N1c1cccc(Cl)c1 (centres undefined)
CC(C)Sc1nnc([C@H](Cc2c[nH]c3ccccc23)NC(=O)OC(C)(C)C)o1
O=[N+]([O-])c1cccc(NC(=S)N2CCOCC2)c1
O=S(=O)(Nc1cc(Sc2cccc3cccnc23)c(O)c2ccccc12)c1ccccc1
CCNC(=O)Cc1ccc(NS(=O)(=O)c2ccc(F)cc2)cc1
Cc1cc(C)nc(NS(=O)(=O)c2ccc(NC(=O)c3ccccc3Br)cc2)n1
NS(=O)(=O)c1ccc(CNC(=O)CCCSc2ccccc2)cc1
CCOC(=O)c1cc(S(=O)(=O)Nc2ccc(OC)cc2OC)cn1C
O=C1NC2=C(CCc3ccccc32)C(c2ccccc2)N1 (centres undefined)
Cc1cccn2c(=O)c3cc(C(=O)NCCCn4ccnc4)n(C)c3nc12
CCOc1cc(C(=O)NCC(=O)N2CCC3(CC2)NCCc2[nH]cnc23)cc(OCC)c1OCC
O=[N+]([O-])c1ccc(N/N=C/c2cccs2)nc1
CCOc1ccc(N)cc1OC
CCN(CC)CCNC(=O)c1cccc(NC(=O)C(=O)c2cc(Br)ccc2NC(C)=O)c1
O=C(/C=C/c1ccc(Cl)cc1Cl)NCc1ccco1
CC1Cc2ccccc2N1C(=O)COc1cccc(-n2cnnn2)c1 (centres undefined)
COc1ccc(CNC(=O)CN(c2ccc(C)cc2)S(=O)(=O)c2c(C)noc2C)cc1
Cc1cc(F)c(F)c(C(=O)N2C(C)CCCC2C)c1Cl (centres undefined)
CC1(C)Cc2cccc(OCC(=O)O)c2O1
Cc1cc(=O)n(-c2ccc3ccccc3n2)[nH]1
COc1ccc2nc(NC(=O)CS(=O)(=O)c3ccc(C)cc3)sc2c1
COc1ccc(N2C(=O)C3C(C2=O)C(C(=O)c2ccc(Cl)cc2)N2CCCC32)cc1 (centres undefined)
COc1ccc(CCCc2n[nH]c(=S)n2C)cc1C
CCOc1ccc(NC(=O)CSc2nnc(C34CC5CC(CC(C5)C3)C4)n2C)cc1
CCN(CC)CCNC(=O)CN1C(=O)COc2ccc(S(=O)(=O)N3CCOCC3)cc21
Cc1ccc(Cl)cc1N1CCN(C(=O)c2ccc3nc[nH]c3c2)CC1
CCOc1ccc(NC(=O)CSc2nc3ccccc3c(=O)n2CCCC(=O)N2CCCC2)cc1
O=C(O)CN1C(=O)/C(=C/c2ccc(SCc3ccccc3)o2)SC1=S
O=C1Cc2ccccc2C(=O)N1c1ccccc1
Clc1ccc(C2=CSC3=Nc4cccc5cccc(c45)N23)cc1
CN1/C(=N\O)c2cccc3cccc1c23
Cc1nn(CC(=O)Nc2nnc(C(C)C)s2)c(=O)c2ccccc12
Cc1cccc(Nc2nnc(-c3ccc(N4CCOCC4)c([N+](=O)[O-])c3)c3ccccc23)c1
CC(C)(C)c1[nH]nc2c1C(c1ccoc1)C(C#N)=C(N)O2 (centres undefined)
Fc1ccc(CNc2nc(-c3cccnc3)nc3ccccc23)cc1
COC1=CC(=O)C(OC)=C(OC)C1=O
N#CCC(=O)c1sccc1-n1cccc1
CNC(=O)c1ccc(-c2cc(C(F)(F)F)nn2C)s1
O=C(O)c1ccc2c(c1)C(=O)N(c1cccc(C(=O)/C=C/c3ccccc3)c1)C2=O
Cc1[nH]n(-c2ccccc2)c(=O)c1C(c1ccc(C(=O)O)cc1)c1c(C)[nH]n(-c2ccccc2)c1=O
Cc1ccnc(-n2c(CCN3C(=O)c4ccccc4C3=O)nc3ccccc3c2=O)c1
CC1CCCCN1C(=O)CCNC(=O)Cn1cnc2ccccc2c1=O (centres undefined)
CCN(CC)C(=O)C1CCCN(Cc2ccc(OC)c(C)c2C)C1 (centres undefined)
Cc1cc2nn(-c3cccc4ccccc34)nc2cc1NC(=O)c1cccs1
COc1ccc(-c2nn(-c3ccccc3)cc2C(=O)Nc2ccc(C(=O)O)cc2)cc1
CC(=NO)c1cc(Br)c2cccc3c2c1CC3
Cc1ccc(/C=C2/SC(=O)NC2=S)o1
CC1(C)C2CCC1(C)C(OC(=O)CSc1nc(N)cc(=O)[nH]1)C2 (centres undefined)
Cc1c(C(=O)c2no[n+]([O-])c2C(=O)c2cnn(C)c2C)cnn1C
COc1ccc(NC2=CC(c3cccc(OC)c3)N(c3ccc(OC)cc3)C2=O)cc1 (centres undefined)
COc1ccc(Nc2oc(COc3ccccc3OC)nc2C#N)cc1
CCOc1ccc(NC(=O)CN(c2cccc(C(F)(F)F)c2)S(C)(=O)=O)cc1
COc1ccc(N/C=C2\CCc3ccccc3C2=O)cc1
c1coc(CNCCCN2CCOCC2)c1
O=C(CN1CCC(C(=O)c2ccc3c(c2)OCCO3)CC1)NCc1ccccc1
COc1cccc(CN(C)C(=O)c2cc(COc3c(F)cccc3F)on2)c1
Cc1ccccc1Nc1nc(N)nc(CSc2nnc3sc4ccccc4n23)n1
COc1cc2sc(C)nc2c2ccccc12
Cc1ccc(Cn2c(SCC(=O)N3CC(=O)Nc4ccccc43)nc3ccccc3c2=O)cc1
CCN1CCN(c2ncnc3scc(-c4ccc(OC)cc4)c23)CC1
O=C(O)C1CC(c2ccccc2F)=NO1 (centres undefined)
Cc1cc(C)cc(-n2c(C)nc3cc(C(=O)O)ccc32)c1
O=C(CSc1ccc(Cl)cc1)Nc1cc(-c2nc3ncccc3o2)ccc1Cl
COCCCNC1=C(Cl)C(=O)c2ccccc2C1=O
CC(C)(C)CN1CCNC(=O)C1CC(=O)N1CCC(C(=O)N2CCOCC2)CC1 (centres undefined)
CCOc1ccccc1/C=N/NC(=O)c1nnn(-c2nonc2N)c1CN1CCC(C)CC1
CNc1ccc(Br)cc(C(=O)/C=C/c2cccc(OC)c2OC)c1=O
COc1cc(/C=C/c2cccc[n+]2C)ccc1OCC(=O)Nc1ccccc1C
CC(C)(C)c1cc(C(=O)N/N=C/c2ccncc2)n[nH]1
CC(=O)c1ccc(NC(=S)Nc2cccc3cnccc23)cc1
COC(=O)c1c(NC(=O)C(C)C)sc(C(=O)N2CCOCC2)c1C
COc1ccc(NC(=S)Nc2cccc3cnccc23)cc1
Cc1ccccc1NC(=S)Nc1cccc2cnccc12
CN(C)CCC(=O)N1C/C(=C/c2ccccc2)C(=O)/C(=C\c2ccccc2)C1
